CYP2C9 activ = human CYP2C9 activators, primary screen, biochemical, luminescence; recombinant CYP2C9, luciferin-H conversion; stronger effect = higher value; factor 1 = untreated enzyme, 0 = blocked; actives 1.4% (n = 96,000); activation factor at 5 µM; AID 1024, 2008; Cytochrome P450 2C9 (Homo sapiens), P11712;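 active = activation factor of 2 or more for CYP2C9 at a 5 µM dose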;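 also: 0 = sulfaphenazole-blocked wells and 1 = vehicle-only wells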
CYP2C9 inhib = blockers of cytochrome P450 2C9 activity – biochemical, luminescence, ADME assay, primary screen; P11712; CYP2C9 Supersomes, luciferin-H conversion; inhibition, % at 5 µM; actives 20% (n = 96,000); AID 777, 2007;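 active = blocking of liver enzyme CYP2C9 beyond about 50% at 5 µM, limit read from the data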
E-sel TNF inh = E-selectin induction blockers in HUVEC – imaging, immunofluorescence, high content, primary screen | HUVEC TNFa-induced E-selectin immunofluorescence | inhibition, % at 2 µM | actives 0.71% (n = 120,000) | AID 1246, 2008;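 active = inhibition above the batch mean plus 3 SD, and confirmed as a hit on visual image review, cut at about 43% in these data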;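 also: 0% = TNF-stimulated DMSO wells and 100% = unstimulated control wells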
CYP2C19 activ = human CYP2C19 activators, primary screen, biochemical, luminescence; AID 1025, 2008; 96,000 tested, under 10 active; recombinant CYP2C19, luciferin-H EGE luminescence; stronger effect = higher value; 0 = fully inhibited enzyme, 1 = untreated enzyme; Cytochrome P450 2C19 (Homo sapiens), P33261; activation factor at 5 µM;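 active = activation factor of at least 2 at 5 µM in the primary screen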;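 also: 0 = wells with 2.5 mM tranylcypromine and 1 = vehicle-only wells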
Target sequence (P33261 whole entry, looked up): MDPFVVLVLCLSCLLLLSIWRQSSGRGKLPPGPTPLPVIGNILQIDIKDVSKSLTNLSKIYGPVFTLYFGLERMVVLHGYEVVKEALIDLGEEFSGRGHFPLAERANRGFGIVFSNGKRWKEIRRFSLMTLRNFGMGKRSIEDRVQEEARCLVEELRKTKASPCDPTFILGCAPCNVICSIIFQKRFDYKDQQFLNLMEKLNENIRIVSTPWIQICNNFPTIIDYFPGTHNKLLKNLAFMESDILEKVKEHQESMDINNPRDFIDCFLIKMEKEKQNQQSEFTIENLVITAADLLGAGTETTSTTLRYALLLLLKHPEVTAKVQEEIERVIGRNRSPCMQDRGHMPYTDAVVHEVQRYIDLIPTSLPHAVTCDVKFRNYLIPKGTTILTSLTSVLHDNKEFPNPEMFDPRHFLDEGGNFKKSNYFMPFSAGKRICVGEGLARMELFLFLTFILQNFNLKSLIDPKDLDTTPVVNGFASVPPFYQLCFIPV
CYP2C19 inhib = blockers of cytochrome P450 2C19 activity – biochemical, luminescence, ADME assay, primary screen | CYP2C19 Supersomes, luciferin-H EGE luminescence, 30 min | P33261 | actives 21% (n = 96,000) | inhibition, % at 5 µM;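 active = CYP2C19 inhibition above a set limit at 5 µM in the primary screen, cut at about 50% in these data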;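 also: plate controls were negative control wells for no effect and 2.5 mM tranylcypromine positive control for full effect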
cytoskel mod = modifiers of F-actin cytoskeleton organization, primary screen, imaging, HUVEC, phalloidin staining, high-content imaging; HUVEC TNFa F-actin phalloidin imaging; inhibition, % at 2 µM; actives 0.18% (n = 91,000); AID 836, 2007;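 active = inhibition above the batch mean plus 3 SD and confirmed as a hit by visual image inspection, cut at about 30% in these data, passing the limit was not always enough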
The depositor's hits bear a star. Hits are enriched below; roughly 22% of the tested compounds scored in any of these assays.

Cc1ccc(NC(=O)CSc2ccc(-c3cccnc3)nn2)cc1Cl was read as E-sel TNF inh 4.4.
CCCCCn1c(N)c(-c2nc3ccccc3s2)c2c([N+](=O)[O-])nn(CC)c(=O)c21 was read as CYP2C9 activ 0.3, CYP2C9 inhib 72.4*, E-sel TNF inh 0.4, CYP2C19 activ 1, CYP2C19 inhib -1.7 and cytoskel mod -0.5.
`CCOc1ccc(-c2[nH]ncc2Oc2cccc(OC)c2)c(O)c1` gave CYP2C9 activ 0, CYP2C9 inhib 100.2*, CYP2C19 activ 0, CYP2C19 inhib 99.4* and cytoskel mod -20.3.
For CC(C)S(=O)(=O)C1=NSC2=NC(=O)/C(=C\c3ccc(-c4cccc(C(=O)O)c4)o3)C(=N)N21 the results were E-sel TNF inh -18.4.
Screening O=C(CSc1nc(Nc2ccccc2)nc(N2CCOCC2)n1)Nc1ccc([N+](=O)[O-])cc1 returned CYP2C9 activ 0.2, CYP2C9 inhib 77.2*, E-sel TNF inh 12.2, CYP2C19 activ 0.5, CYP2C19 inhib 52.9* and cytoskel mod -1.6.
For COc1ccc(CNn2c(C)nc3ccccc3c2=O)cc1 the results were CYP2C9 activ 0.6, CYP2C9 inhib 42.3, E-sel TNF inh -9.3, CYP2C19 activ 0, CYP2C19 inhib 96.3* and cytoskel mod -1.6.
For Cc1ccc(O)c(CC(C)C)n1 the results were CYP2C9 activ 1, CYP2C9 inhib -0.4, E-sel TNF inh -14.6, CYP2C19 activ 1, CYP2C19 inhib -0.9 and cytoskel mod 19.8.
`CCCCNC(=O)c1onc(CSc2ccccc2F)c1C(=O)O` gave CYP2C9 activ 0.4, CYP2C9 inhib 57.2*, E-sel TNF inh -23.4, CYP2C19 activ 1, CYP2C19 inhib -0.1 and cytoskel mod -6.3.
For Cc1ccc(Nc2ccc(-n3ccnc3)nn2)cc1C the results were CYP2C9 activ 0, CYP2C9 inhib 98.8*, E-sel TNF inh -29.5, CYP2C19 activ 0, CYP2C19 inhib 100.1* and cytoskel mod -24.4.
For Cc1ccccc1OCC(=O)NN1Cc2ccccc2C1=N the results were CYP2C9 activ 1, CYP2C9 inhib -2.3, E-sel TNF inh -28.3, CYP2C19 activ 0.8, CYP2C19 inhib 23.0 and cytoskel mod -6.3.
For Cc1ccc(NC2=NCCCCC2)cc1C the results were CYP2C9 activ 1.1, CYP2C9 inhib -7.4, E-sel TNF inh -0.1, CYP2C19 activ 1.1, CYP2C19 inhib -7.7 and cytoskel mod 14.8.
Cc1nn(Cc2ccc(Cl)cc2Cl)c(Cl)c1/C=N/NC(=O)CNc1cccc(C(F)(F)F)c1 was read as E-sel TNF inh 9.7.
Fc1ccc(C2CC(c3ccccc3)Nc3ncnn32)cc1 (stereo not drawn) was read as CYP2C9 activ 1, CYP2C9 inhib -2.3, E-sel TNF inh 1.2, CYP2C19 activ 0.5, CYP2C19 inhib 53.3* and cytoskel mod -2.2.
Screening Cc1cc(S(=O)(=O)N2CCCC2C(=O)N2CCOCC2)c(C)cc1Cl (stereo not drawn) returned CYP2C9 activ 3*, CYP2C9 inhib -198.8, E-sel TNF inh 11.3, CYP2C19 activ 0.4 and CYP2C19 inhib 63.1*.
`CS(=O)(=O)N1CCN(c2ccccc2F)CC1` gave CYP2C9 activ 0.7, CYP2C9 inhib 25.2, E-sel TNF inh -12.3, CYP2C19 activ 0.8, CYP2C19 inhib 16.5 and cytoskel mod 15.1.
CC(=O)N(CCC(Cc1ccccc1)c1ccc2c(c1)OCO2)Cc1ccccc1F (stereo not drawn) was read as CYP2C9 activ 0, CYP2C9 inhib 95.9*, E-sel TNF inh 5.5, CYP2C19 activ 0.1, CYP2C19 inhib 87.7* and cytoskel mod -16.2.

Screens deposited in PubChem by several laboratories.
